Laboratory results reported in PubChem BioAssay (NCATS).
Several values for one entry are separate records, joined by “and”; a condition that tells them apart may be missing. Equal entries are not always repeated. Inconclusive results are not listed. Activity calls are given as the source filed them. Calls come from the whole dose curve; as a rule, active = well fitted inhibition curve with a large enough effect; inconclusive = small, poorly fitted or top-dose-only effect; inactive = flat fitted curve, though single readings scatter.

How the values were obtained:
[1] = system: CRL-7250; assay: Cytotoxic Profiling of Annotated Libraries Using Quantitative High-Throughput Screening (AID 1296008); settings: Five cell lines viability, CellTiter-Glo ATP luminescence, 48-72 h; max response: stronger effect = lower value; note: potency is the fitted concentration of half-maximal effect; for max response: % is set by controls: 0 for no effect and ±100 for the full control effect
How it was run: (§1)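 Cells exposed to compounds for 48 or 72 hr at 37 degrees Celsius. Viability read as ATP-coupled luminescence with CellTiter-Glo after 10 min at room temperature.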

[2] = system: HEK293; assay: as above; settings: Five cell lines viability, CellTiter-Glo ATP luminescence, 48-72 h; max response: stronger effect = lower value
How it was run: as §1

[3] = system: HaCat; assay: as above; settings: Five cell lines viability, CellTiter-Glo ATP luminescence, 48-72 h; max response: stronger effect = lower value
How it was run: as §1

[4] = system: KB-3-1; assay: as above; settings: Five cell lines viability, CellTiter-Glo ATP luminescence, 48-72 h; max response: stronger effect = lower value
How it was run: as §1

[5] = system: PC49; assay: qHTS profiling for inhibitors of Plasmodium falciparum proliferation (AID 504749);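 note: 0% = DMSO vehicle and full inhibition = artemisinin control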; settings: P. falciparum in erythrocytes, SYBR Green DNA, 72 h; series mostly up to 28.7 µM
How it was run: (§2)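 Readout was DNA-dye fluorescence from lysed cultures, ex 485/em 535 nm. Parasitized red cells had grown 72 h with compound; data scaled between 0.29 uM artemisinin and DMSO wells and corrected using vehicle-only plates.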

[6] = system: SC27B; assay: as above; settings: P. falciparum in erythrocytes, SYBR Green DNA, 72 h; series mostly up to 28.7 µM
How it was run: as §2

[7] = system: TAB109; assay: as above; settings: P. falciparum in erythrocytes, SYBR Green DNA, 72 h; series mostly up to 28.7 µM
How it was run: as §2

[8] = system: TAB113; assay: as above; settings: P. falciparum in erythrocytes, SYBR Green DNA, 72 h; series mostly up to 28.7 µM
How it was run: as §2

[9] = system: TAB165; assay: as above; settings: P. falciparum in erythrocytes, SYBR Green DNA, 72 h; series mostly up to 28.7 µM
How it was run: as §2

[10] = system: W2; assay: as above; settings: P. falciparum in erythrocytes, SYBR Green DNA, 72 h; series mostly up to 28.7 µM
How it was run: as §2
Note: nearly all actives have a fitted effect of over 60% in size.

Cc1c(N)c(=O)n(-c2ccccc2)n1C
inactive: max response [1] 4.52% | max response [2] -1.84% | outcome [3] | max response [4] -14.7%

COC(=O)Nc1nc2ccc(C(=O)C3CC3)cc2[nH]1
inactive: outcome [3]
active: Potency [1] 2990 nM | Potency [2] 750 nM

O=C(CS)Nc1ccccc1
inactive: max response [1] -21.9% | max response [2] -28.6% | outcome [3]

CN1CC(=O)N/C1=N/C(=O)Nc1cccc(Cl)c1
inactive: max response [1] 2.65% | outcome [2] | outcome [3] | max response [4] 1.15% and -4.39%

CCCCCCCC/C=C/C(=O)O
inactive: outcome [1] | max response [2] 0.673% | outcome [3]

CCNc1nc2c(ncn2[C@H]2C[C@H](O)[C@@H](CO)O2)c(=O)[nH]1
inactive: max response [1] 0.139% | outcome [2] | max response [3] -28.7% | outcome [4]

CC(C(=O)O)c1ccc2c(c1)[nH]c1ccc(Cl)cc12 (configuration not stated)
inactive: Potency [5] | Potency [6] | Potency [7] | Potency [8] | Potency [9] | Potency [10] | max response [1] 2.04% | outcome [1] | max response [2] -1.79% | outcome [2] | max response [3] 1.94% | outcome [3] | max response [4] 2.49% and 1.67%

O=C(Nc1ccc2c(c1)CCN(Cc1ncn[nH]1)C2)c1ccccc1-c1ccc(C(F)(F)F)cc1
inactive: max response [1] -23.1% | max response [3] 0.241% | max response [4] 1.94%
active: Potency [2] 23100 nM

Fc1ccc2[nH]c(CN3CCN(c4ccccn4)CC3)cc2c1
inactive: max response [1] -22.3%

CNC(=O)c1c(I)c(NC(=O)CCCCC(=O)Nc2c(I)c(C(=O)O)c(I)c(C(=O)NC)c2I)c(I)c(C(=O)O)c1I
inactive: max response [1] -5.95% | max response [2] -10.9%

N=C(N)N
inactive: max response [1] -5.46% | outcome [2] | outcome [3]

CC(C)(C)c1nnc(NS(=O)(=O)c2ccc(N)cc2)s1
inactive: max response [1] 2.87% | max response [2] -1.6% | outcome [3]

CCCCCCCCCCCCOCCO
inactive: max response [1] -9.14% | max response [2] -2.23% | max response [3] -12.4%

Nc1ccc([N+](=O)[O-])cc1O
inactive: max response [1] -25% | max response [2] -27.4% | max response [3] 4.66%

Nc1ccc(O)c([N+](=O)[O-])c1
inactive: max response [1] 4.51% | max response [2] -8.71% | outcome [3]

COC(=O)[C@H]1[C@H]2C[C@@H]3c4[nH]c5cc(OC)ccc5c4CCN3C[C@H]2C[C@@H](OC(=O)/C=C/c2cc(OC)c(OC)c(OC)c2)[C@@H]1OC
inactive: max response [1] -14.2% | max response [2] -6.09% | outcome [3]

C/C(=N\O)c1ccc(OCC(=O)N2CCCCC2)cc1
inactive: max response [1] -1.81% | max response [2] 2.8% | max response [3] 2.33%

O=C(O)Cc1ccc2c(c1)C(=O)c1ccccc1CO2
inactive: outcome [1] | max response [2] -3.93% | max response [3] 4.48%

CC(=O)SCC(CC(=O)c1ccc(C)cc1)C(=O)O (configuration not stated)
inactive: max response [1] 2.17% | outcome [2] | max response [3] -9.14%

O=[N+]([O-])c1ccc(CNc2nc(NCc3cccc(C(F)(F)F)c3)nc3nc[nH]c23)cc1
inactive: max response [1] -5.54% | max response [2] -22% | max response [3] 0.807% | outcome [4]

COc1cccc2c1C(=O)c1c(O)c3c(c(O)c1C2=O)C[C@@](O)(C(=O)CO)C[C@@H]3O[C@H]1C[C@H](N)[C@H](O[C@@H]2CCCCO2)[C@H](C)O1
active: Potency [1] 2370 nM | Potency [2] 84.1 nM | Potency [3] 53.1 nM

C[C@H](O)[C@H](O)[C@H]1CNc2nc(N)[nH]c(=O)c2N1
inactive: outcome [1] | outcome [2] | max response [3] 1.87%

CC(=O)O[C@H]1C[C@@]2(C)[C@@H](C[C@@H](O)[C@H]3[C@@]4(C)CC[C@@H](O)[C@@H](C)[C@@H]4CC[C@@]32C)/C1=C(\CCC=C(C)C)C(=O)O
inactive: outcome [1] | max response [2] -11.3%

COC(=O)c1nc(Cl)c(Cl)nc1N
active: Potency [1] 5310 nM | Potency [2] 841 nM

N=C1N=C(N)c2cc3ccccc3cc21
active: Potency [1] 17200 nM | Potency [2] 19300 nM

COc1ccnc2c1CCCCC2S(=O)c1nc2ccccc2[nH]1 (configuration not stated)
inactive: max response [1] -8.92% | max response [2] -19.1% | outcome [3]

CO[C@@]1(NC(=O)Cc2cccs2)C(=O)N2C(C(=O)O)=C(COC(N)=O)CS[C@@H]21
inactive: outcome [1] | outcome [2] | outcome [3] | max response [4] -24.9% and -6.96%

C#CC1(O)CC[C@H]2[C@@H]3CCC4=CCCC[C@@H]4[C@H]3CC[C@@]21C (some centres not stated)
inactive: max response [1] -8.11% | outcome [2] | outcome [3]

Cc1ccc2c(n1)Oc1ccc(C(C)C(=O)OCC(=O)N(C)C)cc1C2 (configuration not stated)
inactive: max response [1] 4.34% | outcome [2] | max response [3] 0.244% | max response [4] -21.6% and -9.27%

NCCO
inactive: max response [1] -2.34% | max response [2] 4.02% | outcome [3]

O=C(O)CC1CC(c2ccccc2)=NO1 (configuration not stated)
inactive: max response [1] -3.03% | max response [2] 0.396% | max response [3] -1.53% | outcome [4]

C[N+]1(C)[C@@H]2CC(OC(=O)[C@H](CO)c3ccccc3)C[C@H]1[C@@H]1O[C@@H]12 (some centres not stated)
inactive: outcome [1] | outcome [2] | outcome [3]

Nc1ccc(C(=O)O)c(O)c1
inactive: Potency [5] | Potency [6] | Potency [7] | Potency [8] | Potency [9] | Potency [10] | max response [1] -0.825% | max response [2] 3.06% | outcome [3] | max response [4] -11.5%

O=C(/C=C/c1ccccc1)NCCO
inactive: Potency [5] | Potency [6] | Potency [7] | Potency [8] | Potency [9] | Potency [10] | outcome [1] | max response [2] -1.9% | max response [3] -18% | max response [4] 9.29%

CC(C)OC(=O)c1cc(C(=O)OC(C)C)cc([N+](=O)[O-])c1
inactive: outcome [1] | max response [2] 4.1% | outcome [3] | max response [4] 2.68%

Cc1c(Nc2ncccc2C(=O)O)cccc1C(F)(F)F
inactive: Potency [5] | Potency [6] | Potency [7] | Potency [8] | Potency [9] | Potency [10] | max response [1] -2.3% | max response [2] -18.7% | max response [3] 1.65% | max response [4] -9.8%
